# Test results from paper PMC8384837, “Expanding the binding specificity for RNA recognition by a PUF domain”.
# How the values were obtained:
# Assay in all cases: yeast three-hybrid, YBZ-1, SC-Leu-His + 0.5 mM 3-AT, 4 days
# Details in all cases: tags: N-Gal4 AD-HA kept; label: inside an RPR1-promoter hybrid RNA with tandem MS2 sites; ssRNA
# PUM1 PUF domain R7-TIV = PUM1 PUF domain R7-TIV (Homo sapiens, UniProt Q14671 828-1176, S1079T;N1080I;E1083V)
# Summary of the method: (§1)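 Repeat regions from input (SC-Leu) and selection (SC-Leu-His + 0.5 mM 3-AT) plates were PCR-amplified and Illumina-sequenced after four days of growth. The cells were strain YBZ-1 with a LexA–MS2 coat fusion and a HIS3 reporter, co-expressing Pumilio-1 PUF domain libraries and matching RNA elements from a centromeric plasmid. The interaction score is the log change in variant frequency from input to selection, taken in log2 with a pseudocount of 1 for absent variants.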
# PUM1 PUF domain R1-QTR = PUM1 PUF domain R1-QTR (Homo sapiens, UniProt Q14671 828-1176, S863Q;R864T;Q867R)
# Summary of the method: as §1
# PUM1 PUF domain R4-WSG = PUM1 PUF domain R4-WSG (Homo sapiens, UniProt Q14671 828-1176, N971W;H972S;Q975G)
# Summary of the method: as §1
# PUM1 PUF domain R3-RCS = PUM1 PUF domain R3-RCS (Homo sapiens, UniProt Q14671 828-1176, C935R;R936C;Q939S)
# Summary of the method: as §1
# PUM1 PUF domain R6-QRS = molecular target: T1, PUM1 PUF domain R6-QRS (Homo sapiens, UniProt Q14671 828-1176, N1043Q;Y1044R;Q1047S)
# T1 sequence: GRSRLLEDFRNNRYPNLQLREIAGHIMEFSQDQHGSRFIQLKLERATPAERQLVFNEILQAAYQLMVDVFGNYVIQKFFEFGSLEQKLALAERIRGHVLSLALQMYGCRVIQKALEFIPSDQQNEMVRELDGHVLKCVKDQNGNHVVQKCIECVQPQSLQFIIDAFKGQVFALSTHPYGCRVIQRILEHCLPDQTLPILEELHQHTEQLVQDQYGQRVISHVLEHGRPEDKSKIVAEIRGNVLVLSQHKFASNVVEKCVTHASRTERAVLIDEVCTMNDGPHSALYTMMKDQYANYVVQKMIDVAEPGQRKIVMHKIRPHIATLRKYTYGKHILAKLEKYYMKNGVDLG
# Summary of the method: as §1
# PUM1 PUF domain R3-IFT = PUM1 PUF domain R3-IFT (Homo sapiens, UniProt Q14671 828-1176, C935I;R936F;Q939T)
# Summary of the method: as §1
# PUM1 PUF domain R5-KYS = PUM1 PUF domain R5-KYS (Homo sapiens, UniProt Q14671 828-1176, C1007K;R1008Y;Q1011S)
# Summary of the method: as §1
# PUM1 PUF domain R8-EWK = PUM1 PUF domain R8-EWK (Homo sapiens, UniProt Q14671 828-1176, N1122E;Y1123W;Q1126K)
# Summary of the method: as §1
# PUM1 PUF domain R5-RRD = PUM1 PUF domain R5-RRD (Homo sapiens, UniProt Q14671 828-1176, C1007R;Q1011D)
# Summary of the method: as §1
# PUM1 PUF domain R5-RHN = PUM1 PUF domain R5-RHN (Homo sapiens, UniProt Q14671 828-1176, C1007R;R1008H;Q1011N)
# Summary of the method: as §1
sequence,measurement,setting,value
GGCUAGAACUAGUGGAUCCCCCGGCGCCCGGCGGCUCGAGCCCGGGUAAGUUUAAAUAGUCUGCAUGCCGCCGGGCGCCAUGCCUGCAGGUCGACUCUAGAAAACAUG,binding signal,PUM1 PUF domain R7-TIV,2.5 log2 enrichment (interaction score)
GGCUAGAACUAGUGGAUCCCCCGGCGCCCGGCGGCUCGAGCCCGGGUAAGUGUAAAUCGUCUGCAUGCCGCCGGGCGCCAUGCCUGCAGGUCGACUCUAGAAAACAUG,binding signal,PUM1 PUF domain R1-QTR,2.41 log2 enrichment (interaction score)
GGCUAGAACUAGUGGAUCCCCCGGCGCCCGGCGGCUCGAGCCCGGGUAAGUGUAUAUAGUCUGCAUGCCGCCGGGCGCCAUGCCUGCAGGUCGACUCUAGAAAACAUG,binding signal,PUM1 PUF domain R4-WSG,3.48 log2 enrichment (interaction score)
GGCUAGAACUAGUGGAUCCCCCGGCGCCCGGCGGCUCGAGCCCGGGUAAGUGUAAGUAGUCUGCAUGCCGCCGGGCGCCAUGCCUGCAGGUCGACUCUAGAAAACAUG,binding signal,PUM1 PUF domain R3-RCS,4.81 log2 enrichment (interaction score)
GGCUAGAACUAGUGGAUCCCCCGGCGCCCGGCGGCUCGAGCCCGGGUAAGUGUACAUAGUCUGCAUGCCGCCGGGCGCCAUGCCUGCAGGUCGACUCUAGAAAACAUG,binding signal,PUM1 PUF domain R4-WSG,2.7 log2 enrichment (interaction score)
GGCUAGAACUAGUGGAUCCCCCGGCGCCCGGCGGCUCGAGCCCGGGUAAGUGUAAAUAGUCUGCAUGCCGCCGGGCGCCAUGCCUGCAGGUCGACUCUAGAAAACAUG,binding signal,PUM1 PUF domain R6-QRS,4.63 log2 enrichment (interaction score)
same,binding signal,PUM1 PUF domain R4-WSG,1.85 log2 enrichment (interaction score)
same,binding signal,PUM1 PUF domain R3-IFT,4.66 log2 enrichment (interaction score)
same,binding signal,PUM1 PUF domain R5-KYS,2.35 log2 enrichment (interaction score)
same,binding signal,PUM1 PUF domain R8-EWK,3.5 log2 enrichment (interaction score)
same,binding signal,PUM1 PUF domain R5-RRD,2.72 log2 enrichment (interaction score)
GGCUAGAACUAGUGGAUCCCCCGGCGCCCGGCGGCUCGAGCCCGGGUAAGUGUUAAUAGUCUGCAUGCCGCCGGGCGCCAUGCCUGCAGGUCGACUCUAGAAAACAUG,binding signal,PUM1 PUF domain R5-RRD,5.74 log2 enrichment (interaction score)
GGCUAGAACUAGUGGAUCCCCCGGCGCCCGGCGGCUCGAGCCCGGGUAAGUGUCAAUAGUCUGCAUGCCGCCGGGCGCCAUGCCUGCAGGUCGACUCUAGAAAACAUG,binding signal,PUM1 PUF domain R5-KYS,3.71 log2 enrichment (interaction score)
same,binding signal,PUM1 PUF domain R5-RRD,5.76 log2 enrichment (interaction score)
GGCUAGAACUAGUGGAUCCCCCGGCGCCCGGCGGCUCGAGCCCGGGUAAGUGUGAAUAGUCUGCAUGCCGCCGGGCGCCAUGCCUGCAGGUCGACUCUAGAAAACAUG,binding signal,PUM1 PUF domain R5-RHN,4.79 log2 enrichment (interaction score)
